PubChem BioAssay AID602438 (Sanford-Burnham Center for Chemical Genomics, 2012)
The campaign covered roughly 360,000 compounds. About 3,100 (0.86%) were called active. What follows is part of a selection rich in actives, with near analogues and random picks from the rest. Unmarked numbers belong to inactive results.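 How the source made its calls: active means inhibition or corrected inhibition above about 18%, plus a signal ratio from 0.5 to 1.5 (limit read from the data, passing the limit was not always enough); inactive means the rest.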

These compounds were tested against Neuropilin-1 (Homo sapiens) (UniProt O14786) (assay: NRP-1/CendR peptide interaction modulators – biochemical, fluorescence polarization, uHTS, primary screen (AID 602438)). Conditions: FAM-RPARPAR peptide binding to NRP-1, fluorescence polarization; at 25 µM; hits give high values.
Neuropilin-1 (Homo sapiens), sequence (O14786 whole entry, looked up): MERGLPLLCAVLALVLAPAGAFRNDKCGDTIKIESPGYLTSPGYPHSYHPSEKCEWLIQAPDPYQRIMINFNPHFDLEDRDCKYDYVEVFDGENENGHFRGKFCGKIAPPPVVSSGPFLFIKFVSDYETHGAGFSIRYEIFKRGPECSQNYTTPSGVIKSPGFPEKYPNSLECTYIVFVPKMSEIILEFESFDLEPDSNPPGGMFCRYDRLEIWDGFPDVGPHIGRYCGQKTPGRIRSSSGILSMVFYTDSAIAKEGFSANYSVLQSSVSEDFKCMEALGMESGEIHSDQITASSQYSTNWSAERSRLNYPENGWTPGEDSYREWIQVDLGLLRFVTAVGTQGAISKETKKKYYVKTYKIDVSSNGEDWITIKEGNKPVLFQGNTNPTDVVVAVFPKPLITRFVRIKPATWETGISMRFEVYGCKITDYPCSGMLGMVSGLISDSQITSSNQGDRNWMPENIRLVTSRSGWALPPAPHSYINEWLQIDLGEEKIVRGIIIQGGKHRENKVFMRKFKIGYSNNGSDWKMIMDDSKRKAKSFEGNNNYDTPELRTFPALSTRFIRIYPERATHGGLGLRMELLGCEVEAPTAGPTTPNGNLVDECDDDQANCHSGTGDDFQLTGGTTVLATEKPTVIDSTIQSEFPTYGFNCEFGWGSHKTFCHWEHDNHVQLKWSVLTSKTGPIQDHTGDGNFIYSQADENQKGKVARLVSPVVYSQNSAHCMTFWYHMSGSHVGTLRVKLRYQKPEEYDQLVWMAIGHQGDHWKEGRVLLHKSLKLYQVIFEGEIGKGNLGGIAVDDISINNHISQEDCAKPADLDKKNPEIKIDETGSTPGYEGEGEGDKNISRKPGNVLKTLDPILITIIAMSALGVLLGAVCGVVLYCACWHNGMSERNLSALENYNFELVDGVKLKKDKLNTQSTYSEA

Compound	inhibition
Cc1ccc(S(=O)(=O)N(CC(O)CN2CCCCC2)c2cccc([N+](=O)[O-])c2)cc1 (stereo not given)	-0.8%
COc1ccc(CN(C)C(C)C(=O)NC2CCCc3ccccc32)cc1 (stereo not given)	-9.8%
COc1ccc(CN2C(CC(=O)Nc3cccnc3)c3ccc(C(F)(F)F)cc3S2(=O)=O)cc1 (stereo not given)	0.3%
CC(C)OC(=O)c1cc(NC(=O)C2C3CCC(O3)C2C(=O)O)cc(C(=O)OC(C)C)c1 (stereo not given)	-0.2%
Cc1ccc(C(CC(=O)O)NC(=O)c2ccc(S(=O)(=O)N3CCCC3)cc2)cc1 (stereo not given)	-5.6%
COc1cc(/C=N\NC(=O)CNC(=O)c2cccc([N+](=O)[O-])c2)ccc1O	21.9% (active)
CC1(C(=O)NCc2ccc3c(c2)OCO3)CCN1C(=O)Cc1cccs1 (stereo not given)	3%
O=C(O)CCCN1C(=O)C2C3c4ccccc4C(c4ccccc43)[C@@H]2C1=O (stereo not given in full)	-2%
C[n+]1ccc(C(=O)NCc2ccccc2)cc1	8.4%
Cc1n[nH]c(=O)c2c(NC(=O)COC(=O)c3ncc(Cl)c(Cl)c3Cl)oc(C)c12	4.1%
O=C1C=C(NCCNc2c(F)c(F)c(CO)c(F)c2F)CCC1	-0.5%
Cc1ccc(S(=O)(=O)N(CC(O)CN2C(=O)NC(C)(C)C2=O)c2cccc([N+](=O)[O-])c2)cc1 (stereo not given)	24.8% (active)
CCOc1ccc(/C(O)=C2/C(=O)C(=O)N(Cc3cccnc3)C2c2ccc(N(C)C)cc2)c(C)c1 (stereo not given)	6.1%
O=C(C[n+]1cc(-c2ccc(Cl)c(Cl)c2)n2c1CCC2)c1cccs1	-11.8%
Cc1ccn2c(c1)nc(=O)c1cc(S(=O)(=O)N3CCC(C)CC3)ccc12	-3.9%
Cc1ccc(S(=O)(=O)C2C(=O)NC3(C)CC2c2ccccc2O3)cc1 (stereo not given)	-9.3%
COC(C[C@@H](O)C[C@H](O)[C@H](C)OCc1ccccc1)OC	-8.8%
Cc1ccc(C(=O)COC(=O)c2cccc(N3C(=O)c4c(C)nc5ccccc5c4C3=O)c2)cc1C	-9.4%
Cc1ccc(Nc2nnc(SC(C)C(=O)NC3CC3)s2)cc1 (stereo not given)	-8.1%
CC1(C)S[C@@H]2[C@H](NC(=O)COc3ccccc3)C(=O)N2C1C(=O)OCc1ccccc1 (stereo not given in full)	26.2% (active)
COc1ccc(NC(=O)c2cc(=O)[nH]c3ccccc23)cc1S(=O)(=O)N1CCOCC1	26.2% (active)
CN(CCO)C(=O)c1nc[nH]c1C(=O)N(C)Cc1ccccc1	9.7%
CCOc1ccc(-n2c(SC(C)C(=O)OC)nc3c(c2=O)SCC3)cc1 (stereo not given)	-5.4%
Cc1ccc(S(=O)(=O)/N=C2\C=C(NS(=O)(=O)c3ccc(C)cc3)C(=O)c3ccccc32)cc1	24.8%
CC1(C(=O)Nc2ccc3c(c2)OCCO3)CN(S(C)(=O)=O)CC(=O)N1Cc1cccc(F)c1 (stereo not given)	-4.8%
NS(=O)(=O)c1ccc(CCNC(=O)c2nc(CS(=O)(=O)c3ccc(Cl)cc3)no2)cc1	-1.3%
CCc1cc(=O)oc2c(C)c(OCC(=O)NCCN3CCOCC3)ccc12	10.3%
CC(=O)Cn1ncc(N2CCOCC2)c(Br)c1=O	-5.8%

Compound	inhibition
CCCNC(=O)COc1coc(CN2CCN(Cc3ccccc3)CC2)cc1=O	22.7% (active)
O=C(CS(=O)(=O)c1ccc(C(F)(F)F)cn1)NNC(=O)c1ccccc1	-6.4%
CCN(CC)c1ccc(C2C3CCCCC3(O)CCN2CC(=O)Nc2ccccc2)cc1 (stereo not given)	-12.5%
C/C(N)=C(\C#N)C(=O)NCCc1ccccn1	-1.8%
C/C=C/C(=O)Nc1ccc(N2CCN(c3ccc(C(F)(F)F)cn3)CC2)nc1	6.8%
COCC1CCCN(C(=O)c2ccc3oc(C(C)C)nc3c2)C1 (stereo not given)	-5.1%
CC(C)c1ccc(S(=O)(=O)N2CCN(C(=O)c3ccc(N4CCCC4)c([N+](=O)[O-])c3)CC2)cc1	6.8%
Cc1cccc(C)c1NC(=O)CS(=O)CC(=O)N1CCN(c2ccccc2)CC1 (stereo not given)	16%
O=C(C[C@H]1CC[C@H]2[C@@H](COC[C@H](O)CN2C(=O)c2ccccn2)O1)N1CCN(c2ccccc2)CC1	2.2%
O=C(Cn1cc(C(F)(F)F)ccc1=O)Nc1ccc2c(c1)OCCO2	-9.1%
CC(CC(=O)C1C(C)C=CCC1(C)C)NNC(N)=O (stereo not given)	12.3%
CN(C)c1ccc(Nc2c3c4c(cccc4n(C)c2=O)C(=O)c2ccccc2-3)cc1	28.9% (active)
COc1ccc(CN2[C@@H](CC(=O)O)c3cc(F)ccc3S2(=O)=O)cc1	26.2% (active)
COc1ccc(C(=O)N2CC3(C)CC2CC(C)(C)C3)cc1OC (stereo not given)	33.3% (active)
CC(=O)NC(Cc1c[nH]c2ccccc12)C(=O)NCCc1ccccc1 (stereo not given)	6.7%
N#CC(C(N)=O)=C1CCC2(CC1)OCCCCO2	-11%
O=C(Nc1cccc(OCC(=O)N2CCOCC2)c1)C1CCCCC1	21.3% (active)
CCNC(=O)COC(=O)/C=C/c1c(C)nn(Cc2cccc(OC)c2)c1Cl	-6.8%
C=CCOc1cccc(CNn2cn[nH]c2=S)c1	-0.4%
CCOC(=O)/C=C/c1ccc(C(F)(F)F)cc1S(=O)(=O)NC(C)(C)C	26.8% (active)
O=C(C/C(=N\NC(=O)c1ccccc1Br)C(F)(F)F)c1cccs1	0%
CC1CC(C)CN(c2ccc(S(=O)(=O)N3CCOCC3)cc2)C1 (stereo not given)	22.3% (active)
COC(=O)c1cc(NC(=O)CN2CCN(C(C)=O)CC2)cc(C(=O)OC)c1	3%
CCOC(=O)N1CCN(C(=O)C(C)NC(=O)c2ccco2)CC1 (stereo not given)	5.9%
CC1CCCN(C(=O)c2ccc3c(c2)C(=O)N(CCC2=CCCCC2)C3=O)C1 (stereo not given)	9.2%
Cc1cc(C(=O)NNC(=O)CCC2CCCCC2)c(C)o1	3.2%
COc1cc2c(cc1OC)C(C(C)C)=NC(C)(C)C2	-1.6%
